Test results taken from PubChem BioAssay (EPA / NIEHS).
The source made the active and inactive calls. How the source made its calls: active means hit-call score of the fitted dose curve at least 0.9, where 1 is the maximum; inactive means score below 0.9.

Legend:
[1] = ATG_GLI_CIS: Attagene CIS-FACTORIAL HepG2 Assay for human Zinc Finger Protein GLI1 (AID 2282945); details: HepG2, Attagene cis-factorial reporter mRNA, GLI element; actives raise or lower the signal
Method in brief: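 HepG2 cells transiently transfected with cis-promoter multiplexed reporter units report endogenous transcription factor activity. After 24 h chemical exposure, reporter mRNA was quantified by RT-PCR, 6-FAM labelling, HpaI digestion and capillary electrophoresis, with bidirectional fitting against DMSO.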

[2] = ATG_ISRE_CIS: Attagene CIS-FACTORIAL HepG2 Assay for human Interferon Regulatory Factor 1 (IRF1) binding to an Interferon-Stimulated Response Element (ISRE) (AID 2282948); details: HepG2 ISRE cis-reporter (Attagene), mRNA transcription readout; actives raise or lower the signal
Method in brief: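 Multiplexed mRNA reporter readout in human liver HepG2 cells: cis-element-driven reporters transfected, compound added for 24 h, transcripts amplified, fluorescently labelled and sized by capillary electrophoresis; curve fitting bidirectional against DMSO.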

[3] = ATG_M_32_CIS: Attagene CIS-FACTORIAL HepG2 Assay for M32 Transcription Factor (Internal Marker) (AID 2282949); details: HepG2 Attagene cis-factorial M32 reporter, mRNA; actives raise or lower the signal;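 further: background control marker of the multiplexed CIS panel rather than a real target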
Method in brief: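 Transient MRTU transfection of HepG2; 24 h compound treatment; TriZol RNA, oligo(dT) RT, reporter PCR, 6-FAM primer extension, HpaI cut, CE. Gain/loss of signal vs DMSO.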

[4] = ATG_M_06_CIS: Attagene CIS-FACTORIAL HepG2 Assay for M06 Transcription Factor (Internal Marker) (AID 2282950); details: HepG2 Attagene CIS-FACTORIAL M06 internal marker reporter; actives raise or lower the signal
Method in brief: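 HepG2 cells transiently transfected with cis-regulated multiple reporter transcription units were exposed to chemical for 24 h; reporter mRNA was quantified by RT-PCR, 6-FAM primer labelling, HpaI digestion and capillary electrophoresis, fitted bidirectionally against DMSO.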

[5] = molecular target: Hypoxia-inducible factor 1-alpha (Homo sapiens) (UniProt Q16665); assay: ATG_HIF1a_CIS: Attagene CIS-FACTORIAL HepG2 Assay for human Hypoxia Inducible Factor 1 (HIF1A) (AID 2282951); details: HepG2 Attagene cis-factorial HIF1a reporter transcription; actives raise or lower the signal
Method in brief: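 Cis-element reporter constructs were transiently transfected into HepG2 cells, which were treated for 24 h; reporter RNA was reverse-transcribed, amplified, labelled and resolved by capillary electrophoresis.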

[6] = molecular target: Hepatocyte nuclear factor 6 (Homo sapiens) (UniProt Q9UBC0); assay: ATG_HNF6_CIS: Attagene CIS-FACTORIAL HepG2 Assay for human Hepatocyte Nuclear Factor 6 (HNF6) (AID 2282952); details: HepG2 Attagene cis-factorial HNF6 reporter transcription; actives raise or lower the signal
Method in brief: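 Twenty-four-hour chemical treatment of reporter-transfected HepG2 cells precedes RNA isolation, DNase-treated reverse transcription and PCR of reporter sequences. Labelled fragments are sized by capillary electrophoresis and fitted bidirectionally versus DMSO.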

[7] = ATG_MRE_CIS: Attagene CIS-FACTORIAL HepG2 Assay for human Metal Responsive Element (MRE) (AID 2282954); details: HepG2 MRE cis-reporter transcription, Attagene multiplex; actives raise or lower the signal
Method in brief: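 Readout: capillary electrophoresis of 6-FAM-labelled, HpaI-digested RT-PCR reporter products. System: HepG2 cells carrying transient multiplexed cis reporters, dosed 24 h. Analysis: bidirectional fit, DMSO baseline.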

[8] = molecular target: Paired box protein Pax-6 (Homo sapiens) (UniProt P26367); assay: ATG_Pax6_CIS: Attagene CIS-FACTORIAL HepG2 Assay for human Paired Box 6 (PAX6) (AID 2282956); details: HepG2 CIS-FACTORIAL PAX6 reporter transcription, RNA readout; actives raise or lower the signal
Method in brief: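 Fluorescent RT-PCR products separated by capillary electrophoresis report PAX6-linked promoter mRNA in HepG2 cells 24 h post-dose. Curves fitted bidirectionally, DMSO as negative control.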

[9] = ATG_PXRE_CIS: Attagene CIS-FACTORIAL HepG2 Assay for human Pregnane X Receptor Element (PXRE) (AID 2282957); details: HepG2 Attagene CIS-FACTORIAL PXRE reporter, mRNA; actives raise or lower the signal
Method in brief: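 Bidirectional activity, baselined to DMSO, derived from reporter mRNA fluorescence (RT-PCR plus capillary electrophoresis) in HepG2 cells bearing cis-promoter reporter units, 24 h exposure.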

[10] = ATG_PPRE_CIS: Attagene CIS-FACTORIAL HepG2 Assay for human Peroxisome Proliferator-activated Response Element (PPRE) (AID 2282958); details: HepG2 PPRE cis-element reporter, Attagene transcription factor profiling; actives raise or lower the signal
Method in brief: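 DMSO served as negative control and baseline for bidirectional curve fitting. Signal came from PPRE-regulated reporter mRNA in HepG2 cells, measured 24 h post-dosing by RT-PCR, 6-FAM primer extension and capillary electrophoresis.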

[11] = ATG_Sox_CIS: Attagene CIS-FACTORIAL HepG2 Assay for human SRY-box transcription factor (SOX) (AID 2282960); details: HepG2 Attagene cis-factorial SOX reporter, mRNA; actives raise or lower the signal
Method in brief: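 Fluorescence-labelled cDNA fragments from reporter transcripts, sized by CE, give the signal. Cells: HepG2, transiently transfected with cis-regulated reporter units. Exposure 24 h; DMSO negative control; bidirectional curve fitting.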

[12] = molecular target: Transcription factor Sp1 (Homo sapiens) (UniProt P08047); assay: ATG_Sp1_CIS: Attagene CIS-FACTORIAL HepG2 Assay for human Specificity Protein 1 (Sp1) (AID 2282961); details: HepG2 Sp1 cis-reporter transcription, actives raise or lower the signal
Method in brief: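 Chemicals are dosed onto HepG2 cells transfected with multiple cis-promoter reporter constructs, and after 24 h reporter RNA is reverse-transcribed, PCR-amplified and resolved by capillary electrophoresis for fluorescence quantitation; activity is scored up or down against DMSO.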

[13] = ATG_SREBP_CIS: Attagene CIS-FACTORIAL HepG2 Assay for human Sterol Regulatory Element Binding (SREBP) (AID 2282962); details: HepG2 Attagene cis-factorial SREBP reporter, mRNA; actives raise or lower the signal
Method in brief: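 Endogenous factor activity is measured in HepG2 through multiplexed reporter units under cis-element control. Following a 24 h incubation, reporter transcripts are reverse-transcribed, PCR-amplified and sized by capillary electrophoresis; activity is fitted in both directions relative to DMSO.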

[14] = molecular target: Signal transducer and activator of transcription 3 (Homo sapiens) (UniProt P40763); assay: ATG_STAT3_CIS: Attagene CIS-FACTORIAL HepG2 Assay for human Signal Transducer and Activator of Transcription 3 (STAT3) (AID 2282963); details: HepG2, Attagene cis-factorial STAT3 reporter transcription; actives raise or lower the signal
Method in brief: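 Uses human liver HepG2 transiently carrying cis-regulated reporter transcription units. Following 24 h dosing, reporter mRNA induction was detected by RT-PCR and capillary electrophoresis, analysed bidirectionally versus DMSO.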

[15] = ATG_TA_CIS: Attagene CIS-FACTORIAL HepG2 Assay for human TA Basal Promoter (AID 2282964); details: HepG2 Attagene CIS-factorial TA basal promoter reporter; actives raise or lower the signal
Method in brief: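 HepG2 cells transiently transfected with multiplexed cis-promoter reporter units, dosed 24 h. Reporter mRNA measured by RT-PCR, 6-FAM labelling, HpaI digestion and capillary electrophoresis; bidirectional fit versus DMSO baseline, serving as background control.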

[16] = molecular target: Heat shock factor protein 1 (Homo sapiens) (UniProt Q00613); assay: ATG_HSE_CIS: Attagene CIS-FACTORIAL HepG2 Assay for human Heat Shock Transcription Factor 1 (HSE) (AID 2282953); details: HepG2 HSE cis-reporter, Attagene RNA transcription; actives raise or lower the signal
Method in brief: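 HepG2 cells transiently transfected with multiple reporter transcription units under cis-regulatory promoter control, measuring endogenous transcription factor activity. After 24 h chemical exposure, reporter mRNA quantified by RT-PCR, fluorescent labelling, HpaI digestion and capillary electrophoresis; bidirectional fit versus DMSO.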

[17] = ATG_RORE_CIS: Attagene CIS-FACTORIAL HepG2 Assay for human RAR-related Orphan Receptor Element (RORE) (AID 2282959); details: HepG2 Attagene cis-factorial RORE reporter, mRNA; actives raise or lower the signal
Method in brief: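 Transfect HepG2 with MRTUs; treat 24 h; extract RNA; RT with oligo(dT); PCR with reporter-specific primers; 6-FAM primer extension; HpaI digest 2 h at 37 C; capillary electrophoresis. Fit vs DMSO, bidirectional.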

[18] = ATG_PBREM_CIS: Attagene CIS-FACTORIAL HepG2 Assay for human Phenobarbital-responsive Enhancer Module (PBREM) (AID 2282955); details: HepG2 PBREM cis-reporter, Attagene multiplexed transcription; actives raise or lower the signal
Method in brief: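 Multiplexed cis-reporter readout in human hepatoma HepG2 cells; PBREM-regulated transcript quantified after 24 h exposure by fluorescent RT-PCR fragment analysis. Signal changes up or down fitted relative to DMSO.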

Measured: AC50

Paired box protein Pax-6 (Homo sapiens), sequence (P26367 whole entry, looked up): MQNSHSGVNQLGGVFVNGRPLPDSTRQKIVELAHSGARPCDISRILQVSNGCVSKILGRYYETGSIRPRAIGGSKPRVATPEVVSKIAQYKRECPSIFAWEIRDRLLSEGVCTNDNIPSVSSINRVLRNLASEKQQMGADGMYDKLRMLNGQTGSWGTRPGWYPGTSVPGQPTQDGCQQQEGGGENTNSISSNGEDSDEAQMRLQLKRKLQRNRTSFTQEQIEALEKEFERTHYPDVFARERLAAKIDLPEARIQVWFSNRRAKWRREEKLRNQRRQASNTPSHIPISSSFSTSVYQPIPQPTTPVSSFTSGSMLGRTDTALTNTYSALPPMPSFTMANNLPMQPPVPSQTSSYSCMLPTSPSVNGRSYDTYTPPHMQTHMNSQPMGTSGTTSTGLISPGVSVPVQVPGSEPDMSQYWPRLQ
Signal transducer and activator of transcription 3 (Homo sapiens), sequence (P40763 whole entry, looked up): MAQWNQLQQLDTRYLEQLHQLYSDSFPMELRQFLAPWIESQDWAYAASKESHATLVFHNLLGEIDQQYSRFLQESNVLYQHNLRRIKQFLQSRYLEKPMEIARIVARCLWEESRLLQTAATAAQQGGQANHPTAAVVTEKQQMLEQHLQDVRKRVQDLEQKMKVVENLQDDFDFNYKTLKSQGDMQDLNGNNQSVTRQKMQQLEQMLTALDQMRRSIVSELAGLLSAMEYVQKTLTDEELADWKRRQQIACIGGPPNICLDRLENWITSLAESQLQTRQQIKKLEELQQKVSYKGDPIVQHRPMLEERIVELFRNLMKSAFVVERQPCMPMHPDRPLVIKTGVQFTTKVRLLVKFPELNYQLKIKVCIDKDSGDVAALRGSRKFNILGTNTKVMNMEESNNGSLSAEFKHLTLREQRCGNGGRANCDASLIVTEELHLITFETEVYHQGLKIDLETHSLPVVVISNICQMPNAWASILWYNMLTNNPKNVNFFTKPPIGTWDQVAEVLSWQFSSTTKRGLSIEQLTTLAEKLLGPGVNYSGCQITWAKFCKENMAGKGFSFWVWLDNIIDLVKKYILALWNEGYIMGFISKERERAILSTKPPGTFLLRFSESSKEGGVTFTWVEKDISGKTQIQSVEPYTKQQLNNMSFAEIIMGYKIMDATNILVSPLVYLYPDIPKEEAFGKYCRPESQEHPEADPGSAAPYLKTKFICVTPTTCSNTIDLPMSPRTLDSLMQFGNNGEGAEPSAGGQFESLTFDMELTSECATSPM
Hepatocyte nuclear factor 6 (Homo sapiens), sequence (Q9UBC0 whole entry, looked up, the tested form may be a part): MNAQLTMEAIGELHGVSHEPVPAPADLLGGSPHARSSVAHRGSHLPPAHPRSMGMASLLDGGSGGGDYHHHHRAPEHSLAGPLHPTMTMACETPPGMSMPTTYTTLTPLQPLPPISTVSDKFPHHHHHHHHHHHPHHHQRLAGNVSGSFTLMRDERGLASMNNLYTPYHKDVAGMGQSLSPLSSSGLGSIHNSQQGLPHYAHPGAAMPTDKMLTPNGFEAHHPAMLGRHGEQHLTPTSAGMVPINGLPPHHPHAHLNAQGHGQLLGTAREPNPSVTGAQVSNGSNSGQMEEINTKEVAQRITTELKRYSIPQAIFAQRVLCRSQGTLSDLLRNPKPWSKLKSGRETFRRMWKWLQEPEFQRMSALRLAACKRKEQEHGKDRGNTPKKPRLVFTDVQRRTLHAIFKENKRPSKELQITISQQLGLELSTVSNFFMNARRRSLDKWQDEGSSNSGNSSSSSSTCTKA
Transcription factor Sp1 (Homo sapiens), sequence (P08047 whole entry, looked up): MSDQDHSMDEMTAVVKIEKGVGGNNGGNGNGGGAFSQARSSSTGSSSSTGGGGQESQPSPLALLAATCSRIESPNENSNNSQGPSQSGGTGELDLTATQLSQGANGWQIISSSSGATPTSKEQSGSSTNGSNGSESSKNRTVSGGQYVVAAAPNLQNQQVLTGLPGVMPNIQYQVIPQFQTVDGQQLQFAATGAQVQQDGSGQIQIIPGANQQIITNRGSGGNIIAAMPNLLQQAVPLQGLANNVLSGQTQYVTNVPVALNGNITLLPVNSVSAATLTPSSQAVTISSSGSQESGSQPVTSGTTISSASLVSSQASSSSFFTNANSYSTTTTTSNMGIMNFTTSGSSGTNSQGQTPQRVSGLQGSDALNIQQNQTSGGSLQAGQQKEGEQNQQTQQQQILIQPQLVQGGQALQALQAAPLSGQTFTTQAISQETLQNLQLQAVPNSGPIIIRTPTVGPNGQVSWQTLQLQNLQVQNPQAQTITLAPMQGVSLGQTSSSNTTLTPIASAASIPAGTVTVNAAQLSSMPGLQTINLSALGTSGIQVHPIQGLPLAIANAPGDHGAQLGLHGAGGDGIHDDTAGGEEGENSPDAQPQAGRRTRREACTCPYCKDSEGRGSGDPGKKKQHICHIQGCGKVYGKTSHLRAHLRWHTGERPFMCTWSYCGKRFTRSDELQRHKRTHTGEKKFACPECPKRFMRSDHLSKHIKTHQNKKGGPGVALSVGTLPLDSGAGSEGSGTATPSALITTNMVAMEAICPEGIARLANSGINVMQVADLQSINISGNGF
Hypoxia-inducible factor 1-alpha (Homo sapiens), sequence (Q16665 whole entry, looked up): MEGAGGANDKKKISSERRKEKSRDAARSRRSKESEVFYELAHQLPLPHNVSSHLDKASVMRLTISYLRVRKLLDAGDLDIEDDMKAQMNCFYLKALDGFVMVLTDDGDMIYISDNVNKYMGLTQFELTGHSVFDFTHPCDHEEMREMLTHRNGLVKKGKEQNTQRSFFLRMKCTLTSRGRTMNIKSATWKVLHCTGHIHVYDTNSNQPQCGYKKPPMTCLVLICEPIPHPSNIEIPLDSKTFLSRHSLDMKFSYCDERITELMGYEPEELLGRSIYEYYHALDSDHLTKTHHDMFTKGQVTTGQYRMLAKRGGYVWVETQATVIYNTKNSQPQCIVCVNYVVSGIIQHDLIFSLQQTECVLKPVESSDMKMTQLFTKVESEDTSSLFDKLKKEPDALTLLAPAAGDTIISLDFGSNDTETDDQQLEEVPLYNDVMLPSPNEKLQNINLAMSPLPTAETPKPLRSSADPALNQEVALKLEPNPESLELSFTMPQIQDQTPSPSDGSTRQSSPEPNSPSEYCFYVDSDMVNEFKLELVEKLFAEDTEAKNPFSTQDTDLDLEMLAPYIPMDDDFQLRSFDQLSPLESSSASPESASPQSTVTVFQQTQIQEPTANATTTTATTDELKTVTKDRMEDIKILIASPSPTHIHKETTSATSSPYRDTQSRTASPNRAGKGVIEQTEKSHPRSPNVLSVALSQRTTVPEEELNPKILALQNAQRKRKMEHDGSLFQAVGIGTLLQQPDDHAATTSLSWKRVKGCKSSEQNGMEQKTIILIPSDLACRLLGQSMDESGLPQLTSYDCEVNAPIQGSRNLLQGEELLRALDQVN
Heat shock factor protein 1 (Homo sapiens), sequence (Q00613 whole entry, looked up): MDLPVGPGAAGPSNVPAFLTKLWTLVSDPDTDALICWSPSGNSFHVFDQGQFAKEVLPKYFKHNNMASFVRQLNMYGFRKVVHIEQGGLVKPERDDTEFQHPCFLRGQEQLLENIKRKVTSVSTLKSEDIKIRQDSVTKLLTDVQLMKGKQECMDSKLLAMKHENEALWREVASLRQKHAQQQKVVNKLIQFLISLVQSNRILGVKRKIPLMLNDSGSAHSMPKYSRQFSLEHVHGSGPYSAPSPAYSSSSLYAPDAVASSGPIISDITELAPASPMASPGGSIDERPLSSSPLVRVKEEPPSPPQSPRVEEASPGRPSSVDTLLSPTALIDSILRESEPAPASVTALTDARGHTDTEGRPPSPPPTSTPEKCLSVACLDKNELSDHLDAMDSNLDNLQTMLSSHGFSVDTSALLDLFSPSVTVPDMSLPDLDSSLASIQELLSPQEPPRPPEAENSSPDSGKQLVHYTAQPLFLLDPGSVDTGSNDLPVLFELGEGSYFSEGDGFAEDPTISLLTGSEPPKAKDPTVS

CCCCCC1C(=O)CCC1CC(=O)OC (configuration not stated)
not listed: [16] | [17] | [18]
inactive: all other assays above

CC(C)C(=O)c1ccccc1
not listed: [8] | [11] | [15] | [18]
inactive: all other assays above

OCCN1CCOCC1
not listed: [6]
inactive: all other assays above

COc1ccc(C(C)=O)cc1
not listed: [6] | [10]
inactive: all other assays above

CCCCCC#CC(=O)OC
active: [9] 20.2 µM
not listed: [6]
inactive: all other assays above

COC(=O)c1ccc(C(=O)OC)cc1
not listed: [10] | [16] | [17]
inactive: all other assays above

CN(C)C
not listed: [10] | [17]
inactive: all other assays above

CCOC(=O)CCCCCCCCC(=O)OCC
not listed: [6] | [10]
inactive: all other assays above

CC(=O)OC/C=C(C)/C=C/C=C(C)/C=C/C1=C(C)CCCC1(C)C
active: [1] 159 µM | [2] 72.8 µM | [16] 155 µM | [7] 100 µM | [9] 0.426 µM | [11] 138 µM | [12] 172 µM | [13] 100 µM
inactive: [3] | [4] | [5] | [6] | [18] | [10] | [17] | [14]
